Measurements as given in PubChem BioAssay (NCATS).
Results filed as inconclusive are left out. Calls of active or inactive are those of the source. Calls follow the shape of the dose curve; as a rule, active = well fitted inhibition curve with a large enough effect; inconclusive = small, poorly fitted or top-dose-only effect; inactive = flat fitted curve, though single readings scatter.

What was measured:
Assay in all cases: qHTS profiling for inhibitors of Plasmodium falciparum proliferation (AID 504749); also: nearly all actives have a fitted effect of over 60% in size
Conditions in all cases: P. falciparum in erythrocytes, SYBR Green DNA, 72 h; series mostly up to 28.7 µM
[1] = tested on: CP256
Method in brief: (§1)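 P. falciparum-infected erythrocytes (0.3% parasitemia, 2.5% hematocrit final) were exposed to compounds for 72 h at 37 C in 5% CO2, then lysed with SYBR Green buffer overnight at room temperature; parasite DNA fluorescence was normalized to artemisinin and DMSO controls.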

[2] = tested on: CP260
Method in brief: as §1

[3] = tested on: CP262
Method in brief: as §1

[4] = tested on: CP265
Method in brief: as §1

[5] = tested on: CP266
Method in brief: as §1

[6] = tested on: CP268
Method in brief: as §1

[7] = tested on: CP269
Method in brief: as §1

[8] = tested on: CP286
Method in brief: as §1

[9] = tested on: CP291
Method in brief: as §1

[10] = tested on: CP297
Method in brief: as §1

[11] = tested on: CP305
Method in brief: as §1

[12] = tested on: CP315
Method in brief: as §1

[13] = tested on: CP325
Method in brief: as §1

[14] = tested on: CP329
Method in brief: as §1

[15] = tested on: CP335
Method in brief: as §1

[16] = tested on: DFO2036
Method in brief: as §1

[17] = tested on: DIV14
Method in brief: as §1

[18] = tested on: DIV17
Method in brief: as §1

[19] = tested on: DIV30
Method in brief: as §1

[20] = tested on: Dd2
Method in brief: as §1

[21] = tested on: ECU
Method in brief: as §1

[22] = tested on: FAB9
Method in brief: as §1

[23] = tested on: HB3
Method in brief: as §1

[24] = tested on: ICS
Method in brief: as §1

[25] = tested on: JCK
Method in brief: as §1

[26] = tested on: N140
Method in brief: as §1

[27] = tested on: P93_24
Method in brief: as §1

[28] = tested on: P94_40
Method in brief: as §1

[29] = tested on: PAD
Method in brief: as §1

[30] = tested on: PC15
Method in brief: as §1

[31] = tested on: PC26
Method in brief: as §1

[32] = tested on: PC49
Method in brief: as §1

[33] = tested on: SC27B
Method in brief: as §1

[34] = tested on: TAB109
Method in brief: as §1

[35] = tested on: TAB113
Method in brief: as §1

[36] = tested on: TAB165
Method in brief: as §1

[37] = tested on: W2
Method in brief: as §1

Measured: Potency

CN(C)[C@H]1C(=O)C(C(=O)NCN2CCCC2)=C(O)[C@]2(O)C(=O)C3=C(O)c4c(O)cccc4[C@](C)(O)[C@H]3C[C@H]12
inactive: all assays above
